Results on nine molecules are retold here after PubChem BioAssay.

The nature of assay [1]: small molecules captured by biotinylated probe aFSTL3 – biochemical, small-molecule microarray, fluorescence 635/667, stem cell growth factor project, primary screen (AID 1064).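 Also: measures binding of the biotinylated anti-FSTL3 antibody to printed compounds.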 The settings on record: higher = more signal.
Assay [2] can be described thus: binders from COS7 lysate, DM2A8 probe, primary screen, torsin A project, cell lysate, small-molecule microarray, fluorescence 635/667 (AID 1065). The following applies: higher = more signal, COS7 lysate expressing mutant human TOR1A.
A short description of assay [3]: small molecules captured by biotinylated probe aFGF2 – biochemical, small-molecule microarray, fluorescence 635/667, stem cell growth factor project, primary screen (AID 1067).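 Also: measures binding of biotinylated aFGF2 protein to printed compounds on slides; z-score merges feature fluorescence and signal-to-noise across triplicate slides.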 The settings on record: higher = more signal.
Assay [4] can be described thus: small molecules captured by biotinylated probe aFGF10 – biochemical, small-molecule microarray, fluorescence 635/667, stem cell growth factor project, primary screen (AID 1071).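 Also: score merges 667 nm spot intensity and signal to noise from triplicate slides.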 The following applies: higher = more signal.
Assay [5] has as its target Neurogenic locus notch homolog protein 2 (Homo sapiens) (UniProt Q04721). Briefly: small molecules binding Notch2 protein – biochemical, small-molecule microarray, 635 nm fluorescence, stem cell growth factors, primary screen (AID 1073). The following applies: higher = more signal.
The target of assay [6] is Pro-neuregulin-1, membrane-bound isoform (Homo sapiens) (UniProt Q02297). Briefly: small molecules binding neuregulin-1 protein – biochemical, small-molecule microarray, fluorescence 635/667, psychiatric disease protein project, primary screen (AID 1075).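 Also: score combines 667 nm spot fluorescence with signal to noise.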 The following applies: NRG1 binding, 635 nm fluorescence, higher = more signal.
In assay [7] the test system is Neuregulin-1 EGF-like domain. Briefly: small molecules binding NRG1 EGF domain – biochemical, small-molecule microarray, 635 nm fluorescence, primary screen (AID 1081).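 Also: binding of the protein to compounds printed on small-molecule microarray slides.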 The following applies: higher = more signal.
Assay [8] is described as follows: FRG1 expression reporter modulators in myotubes – cell-based, C2C12 myotubes, firefly/Renilla luciferase, luminescence, FRG1 inhibition for FSHD, primary screen (AID 1084). The settings on record: FRG1 promoter luciferase, higher = more signal, called active from +8 up or from −8 down.
The nature of assay [9]: small molecules captured by biotinylated probe aFST – biochemical, small-molecule microarray, fluorescence 635/667, stem cell growth factor project, primary screen (AID 1086).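 Also: score merges 667 nm fluorescence with signal-to-noise of each printed compound spot.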 The following applies: higher = more signal.
The nature of assay [10]: binders of probe aHhip on microarray, primary screen, stem cell growth factor project, biochemical, small-molecule microarray, fluorescence 635/667 (AID 1087).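 Also: score merges spot fluorescence at 667nm with spot signal to noise ratio.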 The following applies: higher = more signal.
For assay [11], the system named is PRMT1 (protein arginine N-methyltransferase 1). Briefly: small molecules binding arginine methyltransferase PRMT1 – biochemical, small-molecule microarray, 635 nm fluorescence, primary screen (AID 1088).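 Also: binding of Prmt1 protein to compounds spotted on small-molecule microarray slides.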 The settings on record: higher = more signal.
Assay [12] in a line: growth effects on S. cerevisiae YJM789 – YJM789 clinical isolate, OD600, 24 h, basal, primary screen (AID 1089).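 Also: growth of clinical yeast isolate S. cerevisiae YJM 789 seeded 1000 cells per well; test concentration not given here.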 The settings on record: higher = more signal, called active from +8 up or from −8 down.
Assay [13] in a line: S. pombe growth modifiers, basal conditions – strain 972, OD600, 24 h, no modulator, primary screen (AID 1090).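 Also: basal condition with compound alone and no growth modifier present; test concentration not given here.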 The following applies: S. pombe 972 growth, higher = more signal, called active from +8 up or from −8 down.
Assay [14] in a line: budding yeast growth modifiers under rapamycin – strain BY4716, OD600, 96 h, primary screen (AID 1091). Also: test concentration not given here. The following applies: S. cerevisiae BY4716 + rapamycin, higher = more signal, called active from +8 up or from −8 down.
The target in assay [15] is Torsin-1A-interacting protein 2 (Homo sapiens) (UniProt Q8NFQ8). Briefly: small molecules binding lysate-expressed LULL1 – cell lysate, human LULL1 lysate, 635/667 nm fluorescence, primary screen (AID 1092).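 Also: probe is lysate of COS7 cells overexpressing human LULL1; score merges per-feature 667 nm fluorescence with signal-to-noise.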 The following applies: small-molecule microarray, hLULL1 lysate binding, 635 nm fluorescence; higher = more signal.
A short description of assay [16]: optical density change of DRC41 E. coli – strain DRC41, OD650, 24 h, E. coli filamentation project, primary screen (AID 1093).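 Also: MC1000 strain lacking acrAB efflux and sulA so SOS filamentation is blocked; test concentration not given here.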 The following applies: E. coli DRC41 growth, higher = more signal, called active from +8 up or from −8 down.
Assay [17] in a line: probe aLefty2 binding to arrayed compounds – biochemical, biotinylated probe, 635/667 nm fluorescence, primary screen (AID 1094).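 Also: score merges spot fluorescence near 667 nm with spot signal-to-noise ratio.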 The following applies: small-molecule microarray, higher = more signal.
The subject of assay [18] is Noggin (protein binding on small-molecule microarray). Briefly: small molecules binding Noggin protein – biochemical, 635/667 nm fluorescence, primary screen (AID 1095).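 Also: score merges 667 nm feature fluorescence with signal to noise over triplicate slides.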 The settings on record: 635 nm fluorescence, higher = more signal.
Assay [19] concerns the target Neurogenic locus notch homolog protein 3 (Homo sapiens) (UniProt Q9UM47). Briefly: small molecules binding NOTCH3 protein – biochemical, 635/667 nm fluorescence, primary screen (AID 1096). The following applies: small-molecule microarray, 635 nm fluorescence, higher = more signal.
Assay [20] is described as follows: probe aEGFR binding to arrayed compounds – biochemical, biotinylated probe, 635/667 nm fluorescence, primary screen (AID 1097).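 Also: probe is a biotinylated anti-EGFR antibody binding compounds printed on slides; score combines fluorescence near 667 nm and signal to noise of each spot.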 The following applies: small-molecule microarray, higher = more signal.

Molecules are shown by their SMILES. The source made the active and inactive calls.

Sequence of Pro-neuregulin-1, membrane-bound isoform (Homo sapiens) (Q02297 whole entry, looked up, the tested form may be a part, canonical isoform): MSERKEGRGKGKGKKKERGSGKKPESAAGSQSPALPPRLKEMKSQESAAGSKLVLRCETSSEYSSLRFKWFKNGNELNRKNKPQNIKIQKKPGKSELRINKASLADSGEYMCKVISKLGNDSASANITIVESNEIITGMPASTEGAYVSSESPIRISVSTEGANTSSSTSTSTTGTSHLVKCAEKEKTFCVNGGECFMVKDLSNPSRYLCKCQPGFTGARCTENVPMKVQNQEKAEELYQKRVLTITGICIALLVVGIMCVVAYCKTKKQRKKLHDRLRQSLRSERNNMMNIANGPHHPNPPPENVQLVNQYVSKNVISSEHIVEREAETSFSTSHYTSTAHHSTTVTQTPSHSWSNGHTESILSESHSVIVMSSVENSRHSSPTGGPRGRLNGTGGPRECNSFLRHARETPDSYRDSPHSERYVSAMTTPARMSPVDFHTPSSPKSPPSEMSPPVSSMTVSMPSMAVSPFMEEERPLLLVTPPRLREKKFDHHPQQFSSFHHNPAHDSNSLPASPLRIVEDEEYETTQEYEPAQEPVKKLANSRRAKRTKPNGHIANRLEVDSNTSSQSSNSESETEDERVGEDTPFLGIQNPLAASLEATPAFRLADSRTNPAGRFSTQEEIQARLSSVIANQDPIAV
Sequence of Neurogenic locus notch homolog protein 3 (Homo sapiens) (Q9UM47 whole entry, looked up): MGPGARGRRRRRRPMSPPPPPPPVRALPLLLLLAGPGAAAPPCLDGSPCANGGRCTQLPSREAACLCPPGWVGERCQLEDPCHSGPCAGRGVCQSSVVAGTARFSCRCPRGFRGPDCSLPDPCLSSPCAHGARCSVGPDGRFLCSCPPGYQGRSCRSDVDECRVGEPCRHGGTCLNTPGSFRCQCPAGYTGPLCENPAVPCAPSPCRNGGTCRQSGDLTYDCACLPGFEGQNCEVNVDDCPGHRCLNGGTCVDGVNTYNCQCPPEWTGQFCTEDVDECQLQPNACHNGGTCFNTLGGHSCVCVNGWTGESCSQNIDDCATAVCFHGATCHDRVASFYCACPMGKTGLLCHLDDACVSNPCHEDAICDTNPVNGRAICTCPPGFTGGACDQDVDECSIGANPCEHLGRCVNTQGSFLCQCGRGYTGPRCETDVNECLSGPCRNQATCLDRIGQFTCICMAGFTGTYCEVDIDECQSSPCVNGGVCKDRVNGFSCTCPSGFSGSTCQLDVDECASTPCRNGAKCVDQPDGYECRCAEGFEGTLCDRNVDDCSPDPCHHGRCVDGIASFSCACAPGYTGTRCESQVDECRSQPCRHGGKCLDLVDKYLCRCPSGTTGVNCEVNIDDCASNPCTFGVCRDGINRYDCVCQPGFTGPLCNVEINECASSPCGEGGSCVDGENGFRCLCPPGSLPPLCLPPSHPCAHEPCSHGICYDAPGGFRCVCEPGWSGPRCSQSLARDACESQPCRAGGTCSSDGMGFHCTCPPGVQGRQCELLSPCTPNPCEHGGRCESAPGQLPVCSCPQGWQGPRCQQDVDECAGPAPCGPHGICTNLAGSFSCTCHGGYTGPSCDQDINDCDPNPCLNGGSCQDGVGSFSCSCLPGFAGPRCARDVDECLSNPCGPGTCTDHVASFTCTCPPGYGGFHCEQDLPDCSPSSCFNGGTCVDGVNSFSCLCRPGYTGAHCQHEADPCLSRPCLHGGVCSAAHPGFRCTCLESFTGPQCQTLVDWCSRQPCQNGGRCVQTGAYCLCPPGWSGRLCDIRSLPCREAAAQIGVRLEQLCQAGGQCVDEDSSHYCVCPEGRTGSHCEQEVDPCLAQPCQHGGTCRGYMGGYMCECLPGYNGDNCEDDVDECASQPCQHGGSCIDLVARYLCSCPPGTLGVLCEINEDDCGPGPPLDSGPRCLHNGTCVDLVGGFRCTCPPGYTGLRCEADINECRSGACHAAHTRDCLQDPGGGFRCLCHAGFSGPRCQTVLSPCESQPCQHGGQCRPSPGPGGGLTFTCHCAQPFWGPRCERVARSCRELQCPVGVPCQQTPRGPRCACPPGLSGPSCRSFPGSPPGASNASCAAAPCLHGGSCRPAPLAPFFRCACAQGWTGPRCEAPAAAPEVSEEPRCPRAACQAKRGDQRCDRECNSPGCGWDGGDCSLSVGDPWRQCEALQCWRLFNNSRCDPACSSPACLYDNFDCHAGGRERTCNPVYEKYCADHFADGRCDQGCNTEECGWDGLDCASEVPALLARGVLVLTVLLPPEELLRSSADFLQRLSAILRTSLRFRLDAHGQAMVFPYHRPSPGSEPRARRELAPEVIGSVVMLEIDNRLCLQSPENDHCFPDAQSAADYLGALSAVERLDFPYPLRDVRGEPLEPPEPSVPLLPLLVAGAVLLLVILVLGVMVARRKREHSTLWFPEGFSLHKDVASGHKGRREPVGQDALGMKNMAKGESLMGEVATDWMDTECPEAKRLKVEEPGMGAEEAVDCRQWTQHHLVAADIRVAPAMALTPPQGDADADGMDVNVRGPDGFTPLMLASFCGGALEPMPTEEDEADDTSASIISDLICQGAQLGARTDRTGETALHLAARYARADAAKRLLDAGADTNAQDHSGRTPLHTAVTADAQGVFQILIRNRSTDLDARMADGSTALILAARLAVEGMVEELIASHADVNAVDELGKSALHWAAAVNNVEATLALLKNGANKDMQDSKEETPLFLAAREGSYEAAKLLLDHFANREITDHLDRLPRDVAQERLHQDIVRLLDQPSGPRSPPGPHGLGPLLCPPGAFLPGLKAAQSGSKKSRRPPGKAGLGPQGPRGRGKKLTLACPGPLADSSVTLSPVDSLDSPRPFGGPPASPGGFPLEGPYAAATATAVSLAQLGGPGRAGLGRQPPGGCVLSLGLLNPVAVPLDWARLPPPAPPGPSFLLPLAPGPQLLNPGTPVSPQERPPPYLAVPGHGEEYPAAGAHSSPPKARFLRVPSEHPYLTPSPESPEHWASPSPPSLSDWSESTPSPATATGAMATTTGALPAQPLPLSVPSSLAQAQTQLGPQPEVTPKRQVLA
Sequence of Torsin-1A-interacting protein 2 (Homo sapiens) (Q8NFQ8 whole entry, looked up): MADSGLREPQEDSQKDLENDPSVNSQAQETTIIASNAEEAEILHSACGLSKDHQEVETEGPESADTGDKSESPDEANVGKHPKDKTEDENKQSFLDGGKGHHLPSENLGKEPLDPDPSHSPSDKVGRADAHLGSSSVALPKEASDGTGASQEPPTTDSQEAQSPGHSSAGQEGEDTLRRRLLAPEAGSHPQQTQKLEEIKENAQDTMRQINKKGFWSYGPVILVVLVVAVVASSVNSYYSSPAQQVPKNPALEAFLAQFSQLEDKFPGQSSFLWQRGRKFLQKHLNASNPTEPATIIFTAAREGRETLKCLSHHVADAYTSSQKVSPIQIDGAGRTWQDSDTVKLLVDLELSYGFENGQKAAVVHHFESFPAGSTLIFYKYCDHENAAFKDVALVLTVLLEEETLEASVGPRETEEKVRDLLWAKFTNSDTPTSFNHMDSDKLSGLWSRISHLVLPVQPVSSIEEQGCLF

In the case of `C=CCNC(=O)[C@@H]1[C@H]2C(=O)O[C@H](c3ccccc3)[C@H](c3ccccc3)N2[C@H](c2ccc(O)cc2)[C@@]12C(=O)Nc1ccc(C#CCNC(N)=O)cc12`, the composite z-score in assay [1] was 0.0358; in assay [2] it was 0.135; in [3], -0.114; in [4], -0.172; in [5], -0.383; in [6] it was 0.623. The composite z-score in assay [7] was -0.0033; in [9], -0.633; in assay [10] it was -0.226; in assay [11] it was 0.575; in [15], 2.13; in [17] it was -0.117. The composite z-score in assay [18] was 0.385; in [19], 0.0332; in [20] it was -0.172. Besides, the z-score was 1.57 (inactive) in assay [8]; -0.358 (inactive) in assay [12]; 0.112 (inactive) in [13]; 1.69 (inactive) in assay [14]; -1.11 (inactive) in [16].
Consider `COc1ccc(CCNC(=O)[C@@]2(C)c3ccccc3C(=O)N(C(C)C)[C@H]2c2ccc(CO)cc2)cc1`, for which the composite z-score was -0.182 in assay [1]; 0.39 in assay [2]; 0.0376 in assay [3]; 0.4 in [4]; 0.246 in [5]; 0.693 in [6]. Moreover, the composite z-score is 1.3 in [7]; 0.933 in assay [9]; -0.394 in assay [10]; 0.601 in assay [11]; 2.15 in [15]; -0.107 in assay [17]. Moreover, the composite z-score is 0.456 in assay [18], -0.399 in assay [19] and 0.0117 in [20]. The z-score in assay [8] was -0.262 (inactive); in assay [12] it was -0.122 (inactive); in assay [13], -0.366 (inactive); in assay [14], -0.321 (inactive); in assay [16], 0.721 (inactive).
For `COC(=O)C(CC#Cc1ccc2c(c1)[C@]1(C(=O)N2)[C@H](c2ccc(OCCO)cc2)N2[C@H](c3ccccc3)[C@H](c3ccccc3)OC(=O)[C@H]2[C@@H]1C(=O)Nc1nc2ccccc2s1)C(=O)OC`, the composite z-score in [1] is -0.319; in assay [2], -0.164; in [3], 0.0519; in assay [4], 0.465; in [5], 1.03; in assay [6], 1.36. Further, the composite z-score in [7] was 1.19; in [9] it was 0.582; in assay [10], 0.0156; in assay [11], 1.58; in assay [15], 2.45; in assay [17], -0.175. For the same molecule, the composite z-score was found to be 1.41 in [18], 1.09 in assay [19] and 0.0562 in [20]. The z-score is 2.62 (inactive) in assay [8]; 2.63 (inactive) in assay [12]; 2.22 (inactive) in assay [13]; 3.14 (inactive) in assay [14]; 2.13 (inactive) in assay [16].
`COC(=O)[C@@]1(Cc2ccc(OC)cc2)[C@H]2c3cc(C(=O)N4CCCC4)n(Cc4ccc(O)c(OC)c4)c3C[C@H]2CN1C(=O)c1ccccc1`: the composite z-score was found to be 1.41 in assay [1]; 1.14 in assay [2]; 0.694 in [3]; 0.777 in [4]; 1.1 in assay [5]; 1.83 in assay [6]. In addition, the composite z-score in [7] was 1.1; in [9], 2.28; in assay [10] it was 2.44; in assay [11], -0.356; in assay [15], 3.39; in [17] it was 0.531. Moreover, the composite z-score was -0.194 in assay [18], 0.6 in assay [19] and 0.805 in assay [20]. Also, the z-score was 0.665 (inactive) in [8]; 0.972 (inactive) in assay [12]; 1.19 (inactive) in assay [13]; 1.18 (inactive) in assay [14]; -0.456 (inactive) in assay [16].
With `CC(C)C(=C=CC[C@@H](O)c1ccc(OCCO)cc1)C[C@@H](O)c1ccccn1`, the composite z-score in [1] was -0.149; in assay [2] it was 0.651; in assay [3], 0.0297; in [4], 1.19; in assay [5] it was 0.344; in assay [6], -0.272. The composite z-score in [7] was 0.826; in assay [9], -0.0267; in assay [10], -0.166; in [11], 1.19; in assay [15], -0.27; in assay [17], -0.235. For the same molecule, the composite z-score was 1.08 in assay [18], 0.813 in assay [19] and -0.133 in [20]. The z-score in assay [8] is 0.463 (inactive); in [12] it was -1 (inactive); in [13], -0.141 (inactive); in assay [14] it was -0.347 (inactive); in assay [16], -0.162 (inactive).
Turning to `COC(=O)C[C@H]1O[C@]2(C(=O)N(C)c3ccccc32)[C@@H](C)[C@@H]1[Si](C)(C)F`, the composite z-score in [1] is -0.54; in assay [2] it was 0.109; in assay [3] it was -0.131; in assay [4], 0.626; in [5], 0.423; in [6], -0.133. Moreover, the composite z-score was 0.346 in assay [7]; -0.0253 in assay [9]; 0.141 in [10]; 1.54 in assay [11]; 2.24 in assay [15]; -0.168 in assay [17]. The composite z-score in [18] is 1.86; in [19], 0.59; in assay [20], -0.132. Further, the z-score in assay [8] was -1.35 (inactive); in [12], -2.06 (inactive); in assay [13], -1.29 (inactive); in assay [14], -0.922 (inactive); in assay [16] it was 1.64 (inactive).
On to `[N-]=[N+]=NCc1ccccc1C[C@]1(C(N)=O)COC(c2ccc(OCCCO)cc2)=N1`, for which the composite z-score in assay [1] is 0.293; in assay [2], 2.02; in [3], -0.0805; in assay [4] it was -0.101; in assay [5], 0.63; in [6], 1.59. In addition, the composite z-score in [7] came out at 1.03; in [9], 0.847; in assay [10] it was 0.154; in assay [11], 0.945; in assay [15] it was 3.1; in assay [17] it was 0.0567. Further, the results for the composite z-score in assay [18], in [19] and in [20] were -0.572, 0.31 and 0.0641, respectively. In addition, the z-score is -1.41 (inactive) in assay [8]; -4.72 (inactive) in assay [12]; -1.09 (inactive) in assay [13]; -1.19 (inactive) in assay [14]; 1.95 (inactive) in [16].
With `COc1ccc([Si](C)(C)[C@@H]2[C@@H](CCO)O[C@]3(C(=O)N(Cc4ccc(N(C=O)c5ccccc5)cc4)c4ccccc43)[C@H]2C)cc1`, the composite z-score was 0.235 in assay [1]; 0.0422 in [2]; -0.0332 in assay [3]; 0.255 in [4]; 0.719 in [5]; 0.508 in [6]. Moreover, the composite z-score in [7] was 0.565; in assay [9], 0.643; in assay [10] it was -0.0994; in assay [11], 0.883; in assay [15], 0.758; in assay [17], 0.122. For the same molecule, the composite z-score is 0.445 in [18], 0.332 in assay [19] and -0.0466 in assay [20]. Besides, the z-score in [8] is -3.73 (inactive); in [12], 1.47 (inactive); in assay [13] it was 0.552 (inactive); in assay [14] it was 25.3 (active); in [16], 0.0689 (inactive).
Take `CC[C@@H]1C=C(C(=O)O)[C@H](c2ccc(Br)cc2)N1S(=O)(=O)c1ccc(C)cc1`: the composite z-score worked out at 0.191 in assay [1]; 0.0963 in assay [2]; 0.0746 in [3]; 0.638 in assay [4]; 1.26 in assay [5]; 1.93 in assay [6]. Moreover, the composite z-score in [7] is 0.503; in assay [9] it was 0.614; in [10] it was 0.141; in assay [11], 0.399; in assay [15], 2.7; in assay [17], 0.295. Also, the figures for the composite z-score in [18], in [19] and in [20] were 0.37, 0.481 and -0.0512, respectively. Also, the z-score in assay [8] is -1.18 (inactive); in assay [12], -0.564 (inactive); in assay [13] it was 0.794 (inactive); in assay [14] it was -0.535 (inactive); in assay [16], -0.319 (inactive).
